Drawing on PubChem BioAssay (NCI), this text covers growth for eight compounds.

Test systems include DU-145 prostate; K-562 leukemia; MALME-3M melanoma; MDA-MB-231 breast; RXF 393 renal; SF-268 CNS; SF-295 CNS; SF-539 CNS; UACC-257 melanoma; M14 melanoma; HCT-15 colon; HT29 colon; SNB-75 CNS; SNB-19 CNS; U251 CNS; PC-3 prostate; SK-MEL-5 melanoma; UACC-62 melanoma; LOX IMVI melanoma; SK-MEL-28 melanoma.
Holding throughout (assay): NCI-60 one-dose screen, 48 h (100 = growth as untreated, 0 = no growth, -100 = all killed)
Common to all, as to settings: 10 µM unless noted

The panel holds about 83,000 compounds, 20% with a hit somewhere; the sample as a whole holds those more often.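 For each line, cells grew in 96-well plates with the test compound present at a single concentration for 48 hours.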 Unmarked numbers belong to inactive results. Active and inactive are the calls of the source. Rule for the calls: active = growth percent below 10; inactive = the rest.

For `CCN1c2ccccc2C(Cl)(c2ccc(N(C)C)cc2)c2ccccc21`, the growth in the assay on DU-145 prostate is 74.1%; in the assay on K-562 leukemia it was 60.8%; in the assay with MALME-3M melanoma, 9.82% (active); in the assay with MDA-MB-231 breast it was 70.3%; in the assay on RXF 393 renal, 59.4%; in the assay with SF-268 CNS, 54.2%. Besides, the growth in the assay with SF-295 CNS is 88.4%; with SF-539 CNS it was 93.7%; with UACC-257 melanoma it was 70.3%; in the assay with M14 melanoma, 72.9%; in the assay on HCT-15 colon it was 73.6%; in the assay on HT29 colon, 3.81% (active). The growth is 68.5% in the assay with SNB-75 CNS; 53.8% with SNB-19 CNS; 19.5% in the assay on U251 CNS; 25.6% with PC-3 prostate; 78.9% in the assay with SK-MEL-5 melanoma; 51.6% in the assay on UACC-62 melanoma. The growth in the assay with LOX IMVI melanoma was 18.9%; in the assay with SK-MEL-28 melanoma it was 86.2%.
On to `COc1ccc(C(=O)/C=C/c2ccccn2)c(O)c1`, for which the growth with DU-145 prostate is 45.1%; in the assay on K-562 leukemia, 41.9%; in the assay with MALME-3M melanoma, 88.2%; in the assay with MDA-MB-231 breast, 82.4%; in the assay with RXF 393 renal, 56.2%; in the assay on SF-268 CNS it was 90.5%. Further, the growth was 97.1% in the assay with SF-295 CNS; 49.4% in the assay on SF-539 CNS; 100% with UACC-257 melanoma; 86.6% in the assay with M14 melanoma; 39.7% in the assay on HCT-15 colon; 72.2% with HT29 colon. Besides, the growth was 78.1% with SNB-75 CNS; 73.1% in the assay with SNB-19 CNS; 87.5% in the assay on U251 CNS; 95.5% in the assay on PC-3 prostate; 95% with SK-MEL-5 melanoma; 90.8% in the assay with UACC-62 melanoma. The values for the growth in the assay with LOX IMVI melanoma and in the assay on SK-MEL-28 melanoma were -54.9% (active) and 90.7%, respectively.
As to `CCOc1cc(NC(=O)c2ccccc2)c(OCC)cc1N`, the growth is 110% in the assay on DU-145 prostate; 113% in the assay on K-562 leukemia; 147% in the assay with MALME-3M melanoma; 104% in the assay on MDA-MB-231 breast; 117% with RXF 393 renal; 106% in the assay on SF-268 CNS. The growth in the assay with SF-295 CNS is 121%; in the assay on SF-539 CNS, 112%; in the assay with UACC-257 melanoma, 118%; with M14 melanoma, 116%; in the assay on HCT-15 colon, 111%; in the assay with HT29 colon it was 121%. Besides, the growth in the assay on SNB-75 CNS is 106%; in the assay on SNB-19 CNS, 105%; in the assay with U251 CNS, 106%; in the assay with PC-3 prostate, 104%; with SK-MEL-5 melanoma it was 107%; with UACC-62 melanoma, 106%. Further, the growth is 100% in the assay on LOX IMVI melanoma and 118% with SK-MEL-28 melanoma.
Turning to `Cc1ccc2c(c1)/C(=N\N=C/c1cn(C(C)C)c3ccccc13)C(=O)N2`, the growth in the assay with DU-145 prostate was 72.2%; in the assay on K-562 leukemia, 22.1%; in the assay with MALME-3M melanoma, 16.2%; in the assay with MDA-MB-231 breast, 50.5%; in the assay on RXF 393 renal, 22.5%; with SF-268 CNS, 66.4%. Moreover, the growth in the assay on SF-295 CNS was 68.2%; in the assay on SF-539 CNS it was 58.6%; in the assay on UACC-257 melanoma, 59.5%; in the assay on M14 melanoma it was 54%; in the assay with HCT-15 colon it was 28.6%; in the assay with HT29 colon, 11.3%. Moreover, the growth in the assay on SNB-75 CNS was 67.3%; in the assay with SNB-19 CNS it was 76.5%; with U251 CNS it was 63.6%; in the assay on PC-3 prostate it was 34.7%; with SK-MEL-5 melanoma, 66%; in the assay with UACC-62 melanoma it was 50.1%. Moreover, the growth with LOX IMVI melanoma was 20%; in the assay with SK-MEL-28 melanoma, 73.4%.
Turning to `Cc1ccc(-n2nc3n(/c2=N\C(=O)NS(=O)(=O)c2ccc(C)cc2)CCN3C2=NCCN2)cc1`, the growth in the assay with DU-145 prostate is 108%; with K-562 leukemia it was 109%; in the assay with MALME-3M melanoma, 106%; in the assay on MDA-MB-231 breast, 99.7%; with RXF 393 renal, 123%; in the assay on SF-268 CNS, 103%. The growth in the assay on SF-295 CNS was 102%; in the assay on SF-539 CNS, 95.1%; in the assay on UACC-257 melanoma it was 98.1%; in the assay with M14 melanoma, 101%; in the assay on HCT-15 colon, 105%; in the assay with HT29 colon it was 107%. For the same compound, the growth in the assay on SNB-75 CNS is 85.6%; in the assay with SNB-19 CNS, 99.2%; with U251 CNS it was 105%; in the assay with PC-3 prostate, 96.4%; in the assay with SK-MEL-5 melanoma, 105%; in the assay with UACC-62 melanoma it was 95.9%. The growth in the assay on LOX IMVI melanoma is 113%; in the assay on SK-MEL-28 melanoma, 101%.
With `CC(C)CCSC1=CC(=O)c2ccccc2C1=O`, the growth is 77% with DU-145 prostate; 19.3% in the assay with K-562 leukemia; -23.5% (active) with MALME-3M melanoma; 0.131% (active) with MDA-MB-231 breast; 43.8% with RXF 393 renal; 74.6% in the assay on SF-268 CNS. In addition, the growth with SF-295 CNS is 103%; in the assay on SF-539 CNS, 94.4%; in the assay with UACC-257 melanoma, 58.6%; in the assay with M14 melanoma, 68.3%; with HCT-15 colon, 72%; with HT29 colon, 97%. Also, the growth with SNB-75 CNS is 7.99% (active); in the assay with SNB-19 CNS, 92.3%; in the assay on U251 CNS, 86.3%; in the assay with PC-3 prostate it was 37.8%; in the assay on SK-MEL-5 melanoma, 67.8%; in the assay with UACC-62 melanoma, 74%. For the same compound, the growth in the assay on LOX IMVI melanoma was 38%; with SK-MEL-28 melanoma, 27.2%.
As for `CC1(C)CC[C@]2(C(N)=O)CC[C@]3(C)C(=CC[C@@H]4[C@@]5(C)C/C(=C/c6ccncc6)C(=O)C(C)(C)[C@@H]5CC[C@]43C)[C@@H]2C1`, the growth in the assay on DU-145 prostate was -36.4% [100 µM] (active); with K-562 leukemia, 3.83% [100 µM] (active); in the assay on MALME-3M melanoma, -84.9% [100 µM] (active); with MDA-MB-231 breast it was -75% [100 µM] (active); in the assay on RXF 393 renal, -52.5% [100 µM] (active); with SF-268 CNS, -37.2% [100 µM] (active). Besides, the growth in the assay on SF-295 CNS is -64.4% [100 µM] (active); in the assay with SF-539 CNS, -68.1% [100 µM] (active); with UACC-257 melanoma, -58.6% [100 µM] (active); in the assay on M14 melanoma, -24.4% [100 µM] (active); with HCT-15 colon, -49.7% [100 µM] (active); in the assay on HT29 colon it was -65.4% [100 µM] (active). The growth was -86.4% [100 µM] (active) in the assay on SNB-75 CNS; -83.8% [100 µM] (active) with SNB-19 CNS; -81.1% [100 µM] (active) in the assay with U251 CNS; -33.5% [100 µM] (active) in the assay on PC-3 prostate; -71.1% [100 µM] (active) in the assay with SK-MEL-5 melanoma; -79.7% [100 µM] (active) with UACC-62 melanoma. The growth in the assay with LOX IMVI melanoma was -51.4% [100 µM] (active); with SK-MEL-28 melanoma, -64.7% [100 µM] (active).
Regarding `CC1(C)CC[C@]2(C(N)=O)CC[C@]3(C)C(=CC[C@@H]4[C@@]5(C)C/C(=C/c6cccnc6)C(=O)C(C)(C)[C@@H]5CC[C@]43C)[C@@H]2C1`, the growth in the assay on DU-145 prostate was -18% [100 µM] (active); in the assay with K-562 leukemia, 4.29% [100 µM] (active); in the assay with MALME-3M melanoma, -75.9% [100 µM] (active); in the assay on MDA-MB-231 breast it was -45.2% [100 µM] (active); with RXF 393 renal it was -63% [100 µM] (active); in the assay with SF-268 CNS, -5.09% [100 µM] (active). The growth was -53.9% [100 µM] (active) with SF-295 CNS; -61.5% [100 µM] (active) in the assay with SF-539 CNS; -54.7% [100 µM] (active) with UACC-257 melanoma; -11.2% [100 µM] (active) in the assay on M14 melanoma; -65.6% [100 µM] (active) with HCT-15 colon; -35.6% [100 µM] (active) with HT29 colon. In addition, the growth was -17.6% [100 µM] (active) in the assay with SNB-75 CNS; -90.1% [100 µM] (active) in the assay on SNB-19 CNS; -83.2% [100 µM] (active) with U251 CNS; -19.6% [100 µM] (active) in the assay with PC-3 prostate; -100% [100 µM] (active) in the assay with SK-MEL-5 melanoma; -70.5% [100 µM] (active) in the assay with UACC-62 melanoma. In addition, the results for the growth with LOX IMVI melanoma and in the assay with SK-MEL-28 melanoma were -74.1% [100 µM] (active) and -59.7% [100 µM] (active), respectively.
